Measurements as given in PubChem BioAssay (NCATS).
Inconclusive results are not listed. A number with no mark means an inactive call. Activity calls are given as the source filed them. Calls follow the shape of the dose curve; as a rule, active = well fitted activation curve with a large enough effect; inconclusive = small, poorly fitted or top-dose-only effect; inactive = no such curve, though single readings can be large or run the other way.

Molecular target: Cellular tumor antigen p53 (Homo sapiens) (UniProt P04637)
Assay: Primary qHTS for small molecule compounds that upregulate eGFP-tagged delta133p53alpha (in N-terminal) cells. (AID 2060322); also: nearly all actives have a fitted effect of over 75% in size;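 as to activation: series mostly up to about 56 µM; 0% = DMSO vehicle and 100% = reference activator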
Settings: NCI-H358 eGFP-delta133p53alpha fluorescence, 24 h; activation: hits give high values
Outline: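 NCI-H358 cells pre-induced 24 h with 10 ng/ml doxycycline to express N-terminal eGFP-delta133p53alpha, then dosed 24 h at 37C without doxycycline; fixed, Hoechst-stained, GFP intensity by laser scanning cytometry, normalized to DMSO (0%) and 57.5 uM 5-azacytidine (100%).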
Potency is read from the fitted curve at half-maximal effect.

Sequence of Cellular tumor antigen p53 (Homo sapiens) (P04637 whole entry, looked up): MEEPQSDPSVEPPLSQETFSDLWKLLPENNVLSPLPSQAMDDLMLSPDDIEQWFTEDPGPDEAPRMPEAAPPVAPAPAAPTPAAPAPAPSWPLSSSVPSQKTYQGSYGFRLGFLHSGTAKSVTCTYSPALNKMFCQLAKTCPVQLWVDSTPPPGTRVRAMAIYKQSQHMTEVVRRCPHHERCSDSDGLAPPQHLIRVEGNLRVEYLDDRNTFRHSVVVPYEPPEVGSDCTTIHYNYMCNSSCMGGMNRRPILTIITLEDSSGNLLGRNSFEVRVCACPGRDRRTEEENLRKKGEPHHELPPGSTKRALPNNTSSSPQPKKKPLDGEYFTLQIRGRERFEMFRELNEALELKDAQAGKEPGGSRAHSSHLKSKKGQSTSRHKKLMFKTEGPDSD

For `COC1C=CC23c4cc5c(cc4COC2(O)CN(C)C3C1)OCO5` (configuration not stated), which activation is on record?
The activation was -5.36%.

For `CC(=O)O[C@@H]1[C@H]2CC[C@H]3[C@@](C)(O)[C@@H]4C[C@H](O)C(C)(C)[C@@]4(O)[C@H](O)C[C@@]13C[C@@]2(C)O`, which activation is on record?
The activation was 6.87%.

With `C=C(C)C(=O)O[C@H]1[C@@H]2[C@H](C)C(=O)O[C@@H]2C[C@@H](C)[C@@H]2C=CC(=O)[C@]21C` as the compound, how does the Potency read?
The Potency was 13200 nM (active).

`COc1cc(C(=O)O[C@H]2[C@@H]3C=CO[C@@H](O[C@@H]4O[C@H](CO)[C@@H](O)[C@H](O)[C@H]4O)[C@@H]3[C@@]3(CO)O[C@@H]23)ccc1O` was tested. Which activation did it give?
Its activation is -3.82%.

Which activation does the source give for `CC1C/C=C/C(O)C(O)CC/C=C/c2cc(O)cc(O)c2C(=O)O1` (configuration not stated) here?
The activation was -10.7%.

With `CC(=O)O[C@@H]1[C@@H](O)[C@H]2O[C@@H]3C=C(C)[C@@H](O)C[C@]3(CO)[C@]1(C)[C@]21CO1` as the compound, how does the Potency read?
The Potency was 1480 nM (active).

With `CC(=O)C1CCC2C3CCC4C[C@@H](O)CCC4(C)C3CCC12C` (some centres not stated) as the compound, how does the activation read?
Its activation is -2.33%.

`CN1CCN(c2nc3ccccc3nc2Cl)CC1` was tested. Which activation did it give?
Its activation is 1%.

Which Potency does the source give for `C[C@@H]1O[C@@H](O[C@H]2CC[C@@]3(C)C(CC[C@@H]4C3CC[C@]3(C)[C@@H](C5=CC(=O)OC5)CC[C@]43O)C2)[C@H](O)[C@H](O)[C@H]1O` (some centres not stated) here?
The Potency was 1650 nM (active).

`CCC1CC2CN3CCc4c([nH]c5ccccc45)C(C(=O)OC)(C2)C13` (configuration not stated) was tested. Which activation did it give?
Its activation is 3.05%.

`C[C@H]1O[C@@H](O[C@H]2[C@@H](O)C[C@H](O[C@H]3[C@@H](O)C[C@H](O[C@H]4CC[C@@]5(C)[C@H](CC[C@@H]6[C@@H]5CC[C@]5(C)[C@@H](C7=CC(=O)OC7)CC[C@]65O)C4)O[C@@H]3C)O[C@@H]2C)C[C@H](O)[C@@H]1O` was tested. Which activation did it give?
Its activation is 5.34%.

Which activation does the source give for `CCOP(=O)(OCC)Oc1ccc2c(C)cc(=O)oc2c1` here?
Its activation is 6.33%.

How did the activation turn out when `C[C@]12CC[C@H](OC3OC(CO)C(O)C(O)C3OC3OC(CO)C(O)C(O)C3O)C[C@@H]1CC[C@@H]1C2CC[C@]2(C)[C@@H](C3=CC(=O)OC3)CC[C@]12O` (some centres not stated) was run?
The activation was 13.4%.

With `CC(=O)OC1CC(O)C(C)(C)C2CC(OC(C)=O)C3(C)C(CCC4(C)C(c5ccoc5)C(=O)C5OC543)C12C` (configuration not stated) as the compound, how does the activation read?
The activation was -13%.

How did the activation turn out when `CC1=CC2/C=C(\C)CCCC(O)/C=C/C(=O)OC23C(=O)NC(CC(C)C)C3C1C` (configuration not stated) was run?
The activation was 1.79%.

`N#CC(OC1OC(COC2OC(CO)C(O)C(O)C2O)C(O)C(O)C1O)c1ccccc1` (configuration not stated) was tested. Which activation did it give?
Its activation is 8.4%.

`CC(O)(c1ccccc1)C(Cc1ccc(Cl)cc1)n1cncn1` (configuration not stated) was tested. Which activation did it give?
The activation was -8.59%.

For `CC[C@@H]1C[C@H]2CC[C@H](O2)[C@H](C)C(=O)O[C@@H](C)C[C@@H]2CC[C@@H](O2)[C@@H](C)C(=O)O[C@H](C)C[C@H]2CC[C@H](O2)[C@H](C)C(=O)O[C@@H](C)C[C@@H]2CC[C@@H](O2)[C@@H](C)C(=O)O1`, which activation is on record?
Its activation is -13.7%.

With `C[C@H]1O[C@@H](n2cnc3c(N)ncnc32)C[C@@H]1O` as the compound, how does the activation read?
Its activation is 15%.

How did the activation turn out when `CO/C1=C\C(C)=C\[C@@H](C)[C@@H](O)[C@@H](C)C/C(C)=C/C=C/[C@H](OC)[C@@H]([C@@H](C)[C@@H](O)[C@H](C)[C@@]2(O)C[C@@H](O)[C@H](C)[C@@H](C(C)C)O2)OC1=O` was run?
Its activation is 13%.

For `C=C(C)[C@@]12O[C@@H]1[C@@]1(C)C(=C[C@H]2O)CC[C@@H](O)[C@@H]1C`, which activation is on record?
Its activation is 8.4%.

`C[C@H]1CCC[C@H](O)CCC/C=C/c2cc(O)cc(O)c2C(=O)O1` was tested. Which activation did it give?
Its activation is -13%.

Which activation does the source give for `CC[C@H]1C[C@@H]2CC[C@@H](O2)[C@@H](C)C(=O)O[C@H](CC)C[C@H]2CC[C@H](O2)[C@H](C)C(=O)O[C@@H](C)C[C@@H]2CC[C@@H](O2)[C@@H](C)C(=O)O[C@H](CC)C[C@H]2CC[C@H](O2)[C@H](C)C(=O)O1` here?
Its activation is -0.893%.

How did the activation turn out when `COCC1OC(=O)c2coc3c2C1(C)C1=C(C3=O)C2CCC(=O)C2(C)CC1O` (configuration not stated) was run?
Its activation is -7.63%.

Which activation does the source give for `COC(=O)C1(C)CCC(=O)C2(C)c3c(O)cc(C(C)C)cc3C(O)C(OC(C)=O)C12` (configuration not stated) here?
Its activation is 22.9%.

`CCCCOC(=O)c1ccnc2cc(C(OCCN3CCCCC3)c3ccccc3Cl)sc12` (configuration not stated) was tested. Which activation did it give?
The activation was 25.7%.

Which activation does the source give for `COC1CC(O[C@H]2CC[C@@]3(C)C(=CCC4C3C(O)[C@@H](O)[C@]3(C)[C@@H](C(C)=O)CC[C@]43O)C2)OC(C)C1OC1CC(OC)C(OC2OC(C)C(O)C(O)C2O)C(C)O1` (some centres not stated) here?
The activation was -14.5%.
